MEX-5 binding: MEX-5 zinc finger RNA-binding disruptors – biochemical, C. elegans, fluorescence polarization, MLPCN library, primary screen; activity score (negative = inhibition of binding), % at 10 µM; Zinc finger protein mex-5 (Caenorhabditis elegans), Q9XUB2; MEX-5/FITC-TCR2 RNA binding; active compounds read low; AID 1832, 2009; 300,000 tested, 0.38% active;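 active means inhibition past about -25% in most replicates, and total fluorescence under double the plate's negative control median, limit read from the data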;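 further: 0% = DMSO and -100% = 5 µM competing unlabeled TCR2 RNA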
GLD-1 RNA inh: GLD-1/TGE RNA complex disruptors, primary screen, biochemical, fluorescence polarization; purified GLD-1 + fluorescein TGE RNA; inhibition, % at 5.96 µM; 320,000 tested, 0.44% active;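 active means percent inhibition above a per-plate cutoff, the plate mean of test compounds plus 3 SD, cut at about 30% in these data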;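 further: 0% = DMSO wells with GLD-1 and probe and 100% = wells lacking GLD-1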
eLon inh: inhibitors of E. coli Lon protease, primary screen, biochemical, fluorescence polarization | purified E. coli Lon protease | inhibition, % at 7.94 µM | 360,000 tested, 0.42% active | AID 602123, 2011; in the data active means inhibition above about 13%, passing the limit was not always enough;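 further: 0% = enzyme with probe and DMSO and 100% = no enzyme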
Bcl-xL primary: inhibitors of human Bcl-xL, primary screen, biochemical, fluorescence polarization, HTS. GST-Bcl-xL / FITC-Bim BH3 peptide fluorescence polarization. inhibition, % at 10.9 µM. 320,000 tested, 0.7% active;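 active means inhibition above the mean of all tested compounds plus 3 SD, cutoff set per campaign, cut at about 30% in these data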;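 further: 0% = DMSO wells and 100% = unlabeled Bim-BH3 peptide competitor; inhibitors lower millipolarization by displacing the labeled peptide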
Target sequence (Q07817 whole entry, looked up): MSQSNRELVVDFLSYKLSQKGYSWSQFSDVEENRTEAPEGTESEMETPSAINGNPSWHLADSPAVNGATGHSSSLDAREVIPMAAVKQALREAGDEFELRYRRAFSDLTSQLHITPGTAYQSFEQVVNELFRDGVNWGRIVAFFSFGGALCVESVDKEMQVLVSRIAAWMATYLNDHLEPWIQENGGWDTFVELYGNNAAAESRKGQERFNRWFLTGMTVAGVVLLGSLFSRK
MCL1 BIM primary: inhibitors of MCL1 binding to BIM-BH3, primary screen, biochemical, fluorescence polarization | GST-MCL1 / FITC-Bim-BH3 fluorescence polarization | inhibition, % at 10.9 µM | 320,000 tested, 0.68% active | AID 2057, 2009;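 active means inhibition above the mean inhibition of all tested compounds plus 3 SD, set per campaign, cut at about 40% in these data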;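 further: 0% = DMSO wells and 100% = unlabeled Bim-BH3 peptide control; higher means more loss of mP so more displacement of Bim peptide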
Target sequence (Q07820 whole entry, looked up): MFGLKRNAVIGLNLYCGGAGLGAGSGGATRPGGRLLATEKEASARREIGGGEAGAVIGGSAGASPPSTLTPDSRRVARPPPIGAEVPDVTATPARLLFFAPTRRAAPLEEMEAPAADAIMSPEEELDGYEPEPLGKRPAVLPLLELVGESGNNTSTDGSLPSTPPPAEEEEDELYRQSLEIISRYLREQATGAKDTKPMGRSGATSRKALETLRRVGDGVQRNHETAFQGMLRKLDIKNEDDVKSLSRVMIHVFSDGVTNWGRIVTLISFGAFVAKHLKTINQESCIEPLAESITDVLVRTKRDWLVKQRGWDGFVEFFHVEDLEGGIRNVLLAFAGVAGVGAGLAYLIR
E coli Lon conf: E. coli Lon protease inhibitor retest, confirmation, biochemical, fluorescence polarization | shares compounds with eLon inh | purified E. coli Lon | inhibition, % at 7.94 µM | 1,400 tested, 31% active; in the data active means inhibition above about 16%;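 further: 0% = enzyme with probe and DMSO and 100% = no enzyme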
The depositor's hits bear a star; nt = not tested or not shown; + = active, no number. Shown are actives, neighbours in structure and some others; about 1.4% of the full set was active somewhere.

SMILES	MEX-5 binding	GLD-1 RNA inh	eLon inh	Bcl-xL primary	MCL1 BIM primary	E coli Lon conf
O=C(Nc1ccccc1O)c1nc(Cl)ccc1Cl	-4	4	-2	4	2	nt
CNC(=O)CSc1nc2cccnc2n1-c1ccc(F)cc1	2	nt	28*	nt	nt	-11
CC(=O)c1cc(NC(=O)c2cccc(C(F)(F)F)c2)c(=O)oc1C	-1	-7	-6	8	5	nt
COc1ccccc1CNC(=O)COC(=O)c1ccc(C)s1	nt	-7	-10	1	0	nt
Clc1ccccc1CN1CCc2sccc2C1	4	2	-2	5	4	nt
Nc1[nH]c(C(=O)c2ccccc2)c(-c2cccnc2)c1C(=O)NCCc1ccc(Cl)cc1Cl	nt	nt	+	nt	nt	-1
COc1cc(/C=C/CN2CCC(C(=O)NC(c3ccc(F)cc3)c3ccc4ccccc4n3)CC2)ccc1OC(C)=O (configuration not stated)	nt	nt	26*	nt	nt	1
Cc1cccc(C(=O)NNC2=CC(=O)CC(C)(C)C2)c1O	2	30	3	17	16	nt
C[C@@]12CCC3[C@@](CCC4[C@@]3(C)CCC[C@@]4(C)C(=O)N3CCCCC3)(CC1=O)C2 (some centres not stated)	nt	8	28*	2	0	7
COC(=O)c1ccc(OC(=O)c2cccnc2SC)cc1	-4	-8	88*	-8	-10	-16
CC1c2ccccc2N(NC(=O)Cc2ccccc2)C1C (configuration not stated)	4	7	-4	-4	-8	nt
CCCOc1ccc(N2C(=O)CC(NCCc3ccc(S(N)(=O)=O)cc3)C2=O)cc1 (configuration not stated)	3	2	2	0	-1	nt
Nc1[nH]n(-c2c(Cl)cc(Cl)cc2Cl)c(=O)c1N=Nc1ccc(S(=O)(=O)Nc2ncccn2)cc1	nt	3	21*	nt	nt	9
COCCN(CCOC)C(=O)c1ccc(CSc2nc3ccccc3s2)cc1	-3	3	1	1	5	nt
COc1cccc2c1C(=O)c1c(O)c3c(c(O)c1C2=O)CC(O)(C(C)=O)CC3OC1CC(N(C)C)C(O)C(C)O1 (configuration not stated)	nt	nt	+	nt	nt	+
COc1cc2c(C#N)c(N3CCc4ccccc4C3)nc(N)c2c(N)n1	0	16	56*	23	30	-16
COc1cccc(/C(C)=N/Nc2ccc(S(=O)(=O)N3CCCCC3)cn2)c1	nt	7	22*	6	3	4
COc1ccc(CCC(=O)OCC(=O)c2cccc(OC)c2)cc1	nt	3	-13	-2	-5	nt
CCOC(=O)CC1(NC(=O)C2CCC(=O)N(CCc3ccccc3)C2)CCCCC1 (configuration not stated)	-1	2	7	-1	-1	nt
Cn1c2nc(=O)n(-c3ccccc3)c(=O)c-2nc2c1CCCC2	nt	nt	123*	nt	nt	77*
COCCNC(=O)c1ccc(N2CC3CC(C2)c2cccc(=O)n2C3)c(NC(=O)c2ccccc2Cl)c1 (configuration not stated)	nt	nt	-6	nt	nt	nt
C/C(=C\c1ccccc1)C(=O)Nc1ccc(S(=O)(=O)Nc2ncccn2)cc1	0	3	22*	3	4	-18
c1cnc2c(-c3cccc4nccn34)cccc2c1	nt	nt	-2	nt	nt	nt
Cc1ccc(C(=O)O[C@H](C(=O)O)[C@H](OC(=O)c2ccc(C)cc2)C(=O)O)cc1	4	-1	-11	-6	-4	nt
Cc1cc(NC(=O)CCC(=O)N(Cc2ccco2)C2(C(=O)NC3CCCCC3)CCCCC2)no1	-2	-4	21*	-1	-2	-3
SMILES	MEX-5 binding	GLD-1 RNA inh	eLon inh	Bcl-xL primary	MCL1 BIM primary	E coli Lon conf
C/C(=C\C(=O)c1ccccc1)Nc1ccc(O)cc1	-2	20	12	16	18	nt
CCCN=C1N/C(=C\c2ccco2)C(=O)N1c1ccccc1	-2	20	0	9	11	nt
CCOC(=O)C1=C(C)NC2=C(C(=O)C(C(=O)OCC)C(c3ccco3)C2)C1c1ccccn1 (configuration not stated)	1	8	44*	3	10	-1
COc1ccc(C(=O)Nc2ccc(S(=O)(=O)Nc3ncccn3)cc2)cc1OC	1	1	21*	0	-4	9
CC(C)c1onc(C(=O)Nc2cccnc2Cl)c1[N+](=O)[O-]	1	-1	19*	4	11	-17
N=C1C(c2ccccc2)=C(O)CN1c1cccc(O)c1	1	0	-6	8	2	nt
CCN(CC)S(=O)(=O)c1ccc(OC)c(NC(=O)C2CC(=O)N(c3ccc(C)cc3)C2)c1 (configuration not stated)	-1	4	-7	7	2	nt
O=C1C(=O)C(Cl)=C(Cl)C(Cl)=C1Cl	nt	nt	40*	nt	nt	51*
CN1CCc2c(sc(NC(=O)CS(=O)(=O)c3ccccc3)c2C(N)=O)C1	-5	-4	2	2	7	nt
O=C(c1cnccn1)N1CCN(S(=O)(=O)c2ccc3ccccc3c2)CC1	2	-5	20*	-7	-11	1
COc1ccc(N2C(=O)C3CCCN3C2c2ccccc2)cc1 (configuration not stated)	0	4	16*	1	5	-8
CC1CCC(NC(=O)CCn2ccc3cc(S(=O)(=O)N4CCCC4)ccc32)CC1 (configuration not stated)	0	2	-2	4	-1	nt
Cc1ncc([N+](=O)[O-])n1CC(=O)Nc1ccc(F)c(Cl)c1	2	-7	-5	2	11	nt
CN1CCc2c(sc(NC(=O)c3ccc(C(=O)c4ccccc4)cc3)c2C(N)=O)C1	-23	-6	45*	-6	-9	-46
COC(=O)C1=C(C(=O)OC)C2C(C)=CC(C)=CN2C(C(=O)OC)=C1C(=O)OC (configuration not stated)	-7	14	20*	23	24	13
Fc1ccccc1CNc1nc(NCC2CC2)nc2ccsc12	nt	nt	12*	nt	nt	-6
O=C(Nn1c(COc2ccccc2)nc2ccccc2c1=O)C(Cl)(Cl)Cl	-2	nt	13	nt	nt	nt
CCOc1cc2c3c(c1)C(C)=CC(C)(C)N3C(=O)C2=O	-1	3	-6	3	3	nt
Fc1cccc(CSc2nc3ccncc3[nH]2)c1	0	8	3	-2	1	nt
Cc1ccc(-n2c(C)cc(C(=O)Cn3nc(C(=O)O)c4ccccc4c3=O)c2C)cc1	0	-4	51*	-1	-16	-4
COC(=O)c1[nH]c2cccc(OC)c2c1NC(=O)CCN1CCN(c2ccccc2OC)CC1	0	-4	21*	-12	9	6
CCOC(=O)c1csc(NC(=O)c2ccc(C#N)cc2)n1	-2	0	-14	-3	-12	nt
C1CN(c2nc3nonc3nc2N2C[C@H]3CC[C@H]2C3)CCS1	-1	-3	-1	-4	2	nt

Screening results: PubChem BioAssay, several laboratories
